Reference: PubChem BioAssay (NCATS)
Several values for one entry are separate records, joined by “and”; a condition that tells them apart may be missing. Equal values may be shown once. Records with an inconclusive call do not appear. Activity calls are given as the source filed them. Unless noted, the call rests on the fitted dose curve; in most records, active means well fitted curve in the direction sought with a large enough effect; inconclusive means small, poorly fitted or top-dose-only effect, or another doubt; inactive means no such curve, though single readings can be large; an effect the other way counts as inactive or inconclusive.

How the values were obtained:
[1] = qHTS assay for measurement of the activity of small molecule inhibitors on Zika virus induced Caspase-3 activity in human iPSC derived neural progenitor cells (hNPCs) (AID 1224857); further: % of control where 0% means no effect; nearly all actives have a fitted effect of over 65% in size
Summary of the method: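 Values are percent inhibition of virus-induced caspase-3/7 signal, scaled between uninfected cells and ZIKV-infected cells. Infection used 2 FFU/cell for 6 h after 1 h compound exposure.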

[2] = qHTS assay for measurement of the activity of small molecule inhibitors on Zika virus induced Caspase-3 activity in human astrocytoma cells (AID 1224859);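 further: plate controls were ZIKV-infected untreated cells for no effect and uninfected cells for full effect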
Summary of the method: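 Compound added 1 h pre-infection; ZIKV 2 FFU/cell on SNB-19 cells, 6 h, 37 C/5% CO2. Caspase-Glo 3/7 luminescence; values as % inhibition of ZIKV-induced caspase activity.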

[3] = qHTS assay to identify small molecule inhibitors of chordoma cells - UCH-1 (AID 1259355); further: on the % scale 0 is the no-effect control and ±100 the full control effect; nearly all actives have a fitted effect of over 55% in size
Summary of the method: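 Screening used approved and investigational drugs in 15-point titration against 800 seeded cells per well. A fixed combination of auranofin with camptothecin, doxorubicin, rubitecan and topotecan followed compound addition, and growth was scored by CellTiter-Glo after 48hr.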

[4] = qHTS assay to identify small molecule inhibitors of chordoma cells - UCH-2 (AID 1259356); further: series mostly up to about 46 µM; on the % scale 0 is the no-effect control and ±100 the full control effect
[5] = P-glycoprotein substrates identified in KB-8-5-11 adenocarcinoma cell line, qHTS therapeutic library screen (AID 1346987); conditions: outcome: dose series up to 44.5 µM; further: series mostly up to about 44 µM; on the % scale 0 is the no-effect control and ±100 the full control effect; nearly all actives have a fitted effect of over 65% in size
Summary of the method: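 In this qHTS, P-gp-rich KB-8-5-11 cells received library compounds across a concentration range. Viability was quantified by luminescence after 72 h at 37 degree C.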

[6] = qHTS assay for small molecule agonists of the antioxidant response element (ARE) signaling pathway measured by Nrf2-dependant transcriptional activity (AID 720636; active means well fitted curve in the direction sought with a large enough effect in the repeat runs; an effect the other way counts as inactive or inconclusive;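 further: HepG2 cells with an ARE-driven luciferase reporter; % of control where 0% means no effect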)
Summary of the method: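 Attachment 6 hr at 37 C, then compound versus DMSO vehicle for 16 hr in ARE-luc HepG2 cells (1% dialyzed FBS); luminescence recorded 30 min after ONE-Glo addition at room temperature.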

[7] = qHTS assay for small molecule antagonists of the retinoid-related orphan receptor gamma (ROR-gamma) signaling pathway - cell viability counter screen (AID 720652; active means well fitted curve in the direction sought with a large enough effect in the repeat runs; an effect the other way counts as inactive or inconclusive;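 further: CHO reporter cells with doxycycline-induced ROR-gamma expression; series mostly up to about 92 µM; compound exposure lasted 16 hr before ATP read; on the % scale 0 is the no-effect control and ±100 the full control effect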)
Summary of the method: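 CHO RORE-LUC/TET-ROR line, 1,000 cells/well, 37 C 5% CO2 5 hr; cpd or DMSO + doxycycline induction, 16 hr. CellTiter-Glo, 30 min RT, luminescence = ATP content.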

[8] = qHTS assay for small molecule agonists of the antioxidant response element (ARE) signaling pathway measured by Nrf2-dependant transcriptional activity - cell viability counter screen (AID 720653; active means well fitted curve in the direction sought with a large enough effect in the repeat runs; an effect the other way counts as inactive or inconclusive; further: on the % scale 0 is the no-effect control and ±100 the full control effect); conditions: ARE-bla HepG2 viability, CellTiter-Glo ATP luminescence, 16 h; hits give low values
Summary of the method: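 ARE-bla HepG2 cells treated with compounds for 16 h at 37C; this counter screen measures viability as intracellular ATP by CellTiter-Glo luminescence after 30 min at room temperature.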

[9] = qHTS Assay for Identifying Gametocytocidal Compounds (AID 743244);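 further: on the % scale 0 is the no-effect control and ±100 the full control effect; actives lower the fluorescent signal which means gametocytes are killed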; conditions: P. falciparum 3D7 stage III-V gametocytes, alamarBlue, 72 h; max response: hits give low values
Summary of the method: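 Stage III–V gametocytes of P. falciparum 3D7 were seeded at 20,000 cells/well onto pre-dispensed compounds. After 72 h, 37 °C, 5% CO2, alamarBlue was added for another 24 h.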

[10] = qHTS assay for cell viability of HEK293 cells (AID 743288); conditions: ATP luminescence (CellTiter-Glo), 18 h, hits give low values; further: on the % scale 0 is the no-effect control and ±100 the full control effect; nearly all actives have a fitted effect of over 50% in size
Summary of the method: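 Quantitative high-throughput screen: compounds were pinned onto parental HEK293 cells (2,000 per well) after a minimum 5 h settling at 37 C, incubated 18 h at 37 C, and intracellular ATP measured by luciferase luminescence.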

[11] = qHTS assay for cell viability of the p53RE-bla HCT-116 cell line (AID 743292); further: on the % scale 0 is the no-effect control and ±100 the full control effect; nearly all actives have a fitted effect of over 55% in size
Summary of the method: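 Compound-exposed HCT-116 (p53RE-bla) cells, 4,000 per well, were kept 16 h at 37 C following a 5 h preincubation. Cell number was estimated from total ATP by CellTiter-Glo luminescence read after 30 min at room temperature.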

Measured: max response

O=C(O)CCC(=O)O
inactive: [1] | [2] | [3] | [4] | [5]

CC(=O)Nc1cccc(O)c1
inactive: [6] | [7] | [8] 3.22% | [9] 5.77% | [10] -4.32% | [11] | [1] | [2] | [3] | [4] | [5]

NC(=O)c1ccc([N+](=O)[O-])cc1Cl
inactive: [1] | [2] | [3] | [4] | [5]

O=C1c2ccccc2S(=O)(=O)N1CCCCN1CCN(c2ncccn2)CC1
inactive: [9] -4.4% | [1] | [2] | [3] | [4] | [5]

Cc1ccc(C(C)C)c(O)c1
inactive: [6] | [8] -4.59% | [9] 22.6% | [10] -16.2% | [11] | [1] | [2] | [3] | [4] | [5]

O=C(OOC(=O)c1ccccc1)c1ccccc1
inactive: [6] | [8] -11.2% | [9] -8.14% | [10] -11.7% | [11] | [1] | [2] | [3] | [4] | [5]

CCN(CC)CCOC(=O)C(c1ccccc1)c1ccccc1
inactive: [9] -5.96% | [1] | [2] | [3] | [4] | [5]

CN1C(C)(C)CCCC1(C)C
inactive: [1] | [2] | [3] | [4] | [5]

CCCC(O)C(CC)CO (stereo unspecified)
inactive: [6] | [7] | [8] 0.4% | [9] 0.642% | [10] -0.929% | [11] | [1] | [2] | [3] | [4] | [5]

O=C(c1ccccc1)C(O)c1ccccc1 (stereo unspecified)
inactive: [6] | [7] | [8] -4.04% and -7.26% | [9] 0.61% | [10] 0.203% and -6.25% | [11] | [1] | [2] | [3] | [4] | [5]

CCCCCCCCCCCCCCCCCCO
inactive: [6] | [8] 2.19% | [9] 4.31% | [10] -6.21% | [1] | [2] | [3] | [4] | [5]

FC(F)(F)C(Cl)Br (stereo unspecified)
inactive: [6] | [7] | [8] -1.89% | [9] -11.3% | [10] 6.13% | [11] | [1] | [2] | [3] | [4] | [5]

O=C(/C=C/c1ccc(O)c(O)c1)O[C@@H]1C[C@@](OC(=O)/C=C/c2ccc(O)c(O)c2)(C(=O)O)C[C@@H](O)[C@@H]1O
inactive: [9] 3.41% | [1] | [2] | [3] | [4] | [5]

CC(CSC(=O)c1ccccc1)C(=O)N1C[C@@H](Sc2ccccc2)C[C@H]1C(=O)O (stereo partly specified)
inactive: [9] 2.09% | [1] | [2] | [3] | [4] | [5]

C=CCOc1ccccc1OCC(O)CNC(C)C (stereo unspecified)
inactive: [9] 5.69% | [1] | [2] | [3] | [4] | [5]

NNC(=O)CP(=O)(c1ccccc1)c1ccccc1
inactive: [9] -4.41% | [1] | [2] | [3] | [4] | [5]

COc1cc(O)cc(O)c1
inactive: [9] -9.75% | [1] | [2] | [3] | [4] | [5]

Cc1c(C(=O)NCCO)[n+](=O)c2ccccc2n1[O-]
inactive: [6] | [8] -7.99% | [9] 6.22% | [10] -4.66% | [11] | [1] | [2] | [3] | [4] | [5]

CCc1nnc(NS(=O)(=O)c2ccc(N)cc2)s1
inactive: [1] | [2] | [3] | [4] | [5]

C=CCN1C[C@H](C(=O)N(CCCN(C)C)C(=O)NCC)C[C@@H]2c3cccc4[nH]cc(c34)C[C@H]21
inactive: [1] | [2] | [3] | [4] | [5]

CC(C)=CCC/C(C)=C/CO
inactive: [6] | [8] 4.56% | [10] 0.933% | [11] | [1] | [2] | [3] | [4] | [5]

CC(=O)NS(=O)(=O)c1ccc(N)cc1
inactive: [6] | [7] | [8] -11.8% | [9] 2.53% | [10] -3.22% | [11] | [1] | [2] | [3] | [4] | [5]

O=C1CC[C@@H](C(=O)O)N1
inactive: [9] -5.19% | [1] | [2] | [3] | [4] | [5]
